Data published in PubChem BioAssay (NCATS).
Results filed as inconclusive are left out. Active and inactive are the calls of the source. Calls come from the whole dose curve; as a rule, active = well fitted curve in the direction sought with a large enough effect; inconclusive = small, poorly fitted or top-dose-only effect, or another doubt; inactive = no such curve, though single readings can be large; an effect the other way counts as inactive or inconclusive.

Experiments:
[1] = biological target: Glutathione peroxidase 1 (Homo sapiens) (UniProt P07203); assay: Primary qHTS Assay for Inhibitors of Recombinant Selenoprotein Glutathione Peroxidase 1 (GPX1) (AID 1845191); note: nearly all actives have a fitted effect of over 65% in size; note: potency is the fitted concentration of half-maximal effect
Chain of Glutathione peroxidase 1 (Homo sapiens) (P07203 whole entry, looked up): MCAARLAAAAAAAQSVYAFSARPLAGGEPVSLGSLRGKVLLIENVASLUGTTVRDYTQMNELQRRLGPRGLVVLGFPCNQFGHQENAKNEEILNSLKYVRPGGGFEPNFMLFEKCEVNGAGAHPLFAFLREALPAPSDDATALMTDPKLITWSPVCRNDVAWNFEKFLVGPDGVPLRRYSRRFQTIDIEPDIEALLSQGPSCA
Outline: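 10 nM GPX1 + cpd, 30 min RT; start w/ 1 mM GSH, 0.5 mM cumene hydroperoxide, 0.5 mM NADPH, 100 nM GR, 0.01% BSA; buffer 50 mM Tris-HCl pH 7.5, 2 mM EDTA, 150 mM NaCl; Fl 340/450, 0 & 15 min.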

[2] = biological target: Metallo-beta-lactamase type 2 (Klebsiella pneumoniae) (UniProt C7C422); assay: qHTS to identify inhibitors of the New Delhi Metallo-beta-lactamase (NDM): assay validation screen against the NCATS LOPAC Collection (AID 1794843);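 note: nitrocefin turnover by NDM-1 measured as 485 nm absorbance at plateau; series mostly up to about 38 µM; % is set by controls: 0 for no effect and ±100 for the full control effect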
Chain of Metallo-beta-lactamase type 2 (Klebsiella pneumoniae) (C7C422 whole entry, looked up): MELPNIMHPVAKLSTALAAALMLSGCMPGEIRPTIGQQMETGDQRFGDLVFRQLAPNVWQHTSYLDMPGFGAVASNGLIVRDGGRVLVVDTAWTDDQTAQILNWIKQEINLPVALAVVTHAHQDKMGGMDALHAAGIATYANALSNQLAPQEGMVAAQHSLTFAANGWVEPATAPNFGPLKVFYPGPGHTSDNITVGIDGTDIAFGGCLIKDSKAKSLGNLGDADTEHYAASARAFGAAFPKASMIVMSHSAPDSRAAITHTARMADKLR
Outline: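 Enzyme 2 nM final, 50 mM HEPES pH 7.0, 1 uM ZnSO4, 0.01% Tween20; cpds in DMSO, preincub w/ enzyme; + nitrocefin (50 uM stock); A485 at plateau; no-enzyme column as blank.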

[3] = biological target: Phospholipid hydroperoxide glutathione peroxidase GPX4 (Homo sapiens) (UniProt P36969); assay: Primary qHTS Assay for Inhibitors of Recombinant Selenoprotein Glutathione Peroxidase 4 (GPX4) (AID 1845192); note: nearly all actives have a fitted effect of over 65% in size
Chain of Phospholipid hydroperoxide glutathione peroxidase GPX4 (Homo sapiens) (P36969 whole entry, looked up): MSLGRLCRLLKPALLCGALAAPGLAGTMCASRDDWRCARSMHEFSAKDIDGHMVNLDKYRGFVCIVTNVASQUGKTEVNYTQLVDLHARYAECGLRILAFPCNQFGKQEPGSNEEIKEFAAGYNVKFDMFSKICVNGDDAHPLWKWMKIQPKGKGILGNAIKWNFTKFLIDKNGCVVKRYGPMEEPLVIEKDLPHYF
Outline: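 NADPH consumption, followed by fluorescence at 340/450 nm between 0 and 15 min, reports GPX4 activity via coupled glutathione reductase (100 nM). Enzyme 200 nM was pre-exposed to compound 30 min; 0.5 mM cumene hydroperoxide and 1 mM GSH served as substrates.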

[4] = Primary fluorescence-based thiol-reactive (MSTI) qHTS assay for identification of artifact compounds. (AID 1845221);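 note: series mostly up to about 54 µM; thiol-reactive compounds lower the probe fluorescence signal; nearly all actives have a fitted effect of over 65% in size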
Outline: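 One-hour, room-temperature, dark incubation of compound with 4 uM MSTI in PBS (pH 7.4, 2% DMSO) precedes a fluorescence read at 525 nm excitation, 598 nm emission; Hill-equation fitting yields concentration-response values.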

[5] = system: Nanoluciferase (engineered Oplophorus gracilirostris luciferase); assay: Primary Nanoluciferase (NLuc) qHTS assay for identification of artifact compounds. (AID 1845222);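 note: series mostly up to about 54 µM; 0% = DMSO and -100% = no enzyme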
Outline: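 Compounds are pinned into diluted (1:55) conditioned medium of NLuc-expressing S16 cells and held 15 min at room temperature protected from light. Nano-Glo substrate follows, and luminescence is read 5 min later.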

[6] = Primary redox qHTS assay for identification of artifact compounds. (AID 1845223);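 note: 0% = DMSO and 100% = reference compound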
Outline: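 Amplex Red (25 uM) and HRP (250 mU/mL) in HBSS, with compounds for 15 min, then 250 uM DTT for 30 min, room temperature, dark. Fluorescence 525/598 nm read; normalized to DMSO and 10 uM DA3003; Hill fit.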

[7] = HepG2 viability counterscreen (readout 2: ATP content) against the NCATS DSHEA and TCM libraries (AID 1794840);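 note: HepG2 cells exposed to substances for about 24 h; 0% is about no effect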
Outline: (§1)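 HepG2 cells (1,000 cells/well) attached ~4 h, then treated ~24 h at 37C with substances. Protease activity read by GF-AFC (25 uM final, 30 min, Ex/Em 380/510 nm); ATP content then by CellTiter-Glo luminescence.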

[8] = HepG2 viability counterscreen (readout 1: protease activity) against the NCATS DSHEA and TCM libraries (AID 1794841);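 note: cells exposed to compounds for about 24 h before the protease read; 0% is about no effect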
Outline: as §1

[9] = biological target: Cytochrome P450 3A4 (Homo sapiens) (UniProt P08684); assay: qHTS for inhibitors of CYP3A4 against the NCATS DSHEA and TCM libraries (AID 1919971);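 note: % is set by controls: 0 for no effect and ±100 for the full control effect; inhibition lowers luminescence from luciferin made by CYP3A4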
Chain of Cytochrome P450 3A4 (Homo sapiens) (P08684 whole entry, looked up): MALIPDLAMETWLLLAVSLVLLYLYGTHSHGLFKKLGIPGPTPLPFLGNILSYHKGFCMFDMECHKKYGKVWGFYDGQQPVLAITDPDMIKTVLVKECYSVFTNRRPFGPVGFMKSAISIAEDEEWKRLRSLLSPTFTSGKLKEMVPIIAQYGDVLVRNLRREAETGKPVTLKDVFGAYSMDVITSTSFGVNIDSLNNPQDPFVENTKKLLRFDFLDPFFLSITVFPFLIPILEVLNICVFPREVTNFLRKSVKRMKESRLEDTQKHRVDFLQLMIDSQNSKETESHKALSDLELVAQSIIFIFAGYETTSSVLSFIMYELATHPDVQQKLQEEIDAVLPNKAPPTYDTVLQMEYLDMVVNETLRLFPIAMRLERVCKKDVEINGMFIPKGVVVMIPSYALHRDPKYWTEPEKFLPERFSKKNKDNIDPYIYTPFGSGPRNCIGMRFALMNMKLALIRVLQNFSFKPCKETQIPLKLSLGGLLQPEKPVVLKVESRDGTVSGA
Outline: (§2)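 Light output from converted D-luciferin reports remaining CYP activity. Compounds preincubate with enzyme and substrate for 15 min; NADPH regeneration (1x final) runs the reaction for 30-45 min.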

[10] = biological target: Cytochrome P450 2D6 (Homo sapiens) (UniProt P10635); assay: qHTS for inhibitors of CYP2D6 against the NCATS DSHEA and TCM libraries (AID 1919972); note: % is set by controls: 0 for no effect and ±100 for the full control effect
Chain of Cytochrome P450 2D6 (Homo sapiens) (P10635 whole entry, looked up): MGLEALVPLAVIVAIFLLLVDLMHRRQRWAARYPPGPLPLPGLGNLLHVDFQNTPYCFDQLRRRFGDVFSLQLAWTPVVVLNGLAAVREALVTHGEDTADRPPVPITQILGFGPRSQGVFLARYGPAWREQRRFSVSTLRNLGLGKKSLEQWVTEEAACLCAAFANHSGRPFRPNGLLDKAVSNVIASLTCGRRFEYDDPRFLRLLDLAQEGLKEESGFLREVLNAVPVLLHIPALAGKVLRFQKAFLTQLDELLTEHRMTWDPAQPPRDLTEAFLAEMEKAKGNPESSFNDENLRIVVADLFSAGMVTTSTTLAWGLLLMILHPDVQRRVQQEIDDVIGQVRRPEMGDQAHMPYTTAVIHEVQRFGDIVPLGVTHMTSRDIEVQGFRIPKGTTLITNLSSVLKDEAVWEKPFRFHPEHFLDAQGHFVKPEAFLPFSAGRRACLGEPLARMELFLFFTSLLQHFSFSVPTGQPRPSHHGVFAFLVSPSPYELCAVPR
Outline: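 Steps: enzyme plus luciferin substrate dispensed; test substances pinned; 15 min RT; 1x NADPH regenerating solution added, 30–45 min RT protected from light; detection reagent, 30 min RT; luminescence measured. Minus-enzyme wells as background.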

[11] = biological target: Cytochrome P450 2C9 (Homo sapiens) (UniProt P11712); assay: qHTS for inhibitors of CYP2C9 against the NCATS DSHEA and TCM libraries (AID 1919973);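 note: luminogenic pro-luciferin CYP2C9 substrate turned into luciferin with NADPH regeneration; series mostly up to about 34 µM; % is set by controls: 0 for no effect and ±100 for the full control effect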
Chain of Cytochrome P450 2C9 (Homo sapiens) (P11712 whole entry, looked up): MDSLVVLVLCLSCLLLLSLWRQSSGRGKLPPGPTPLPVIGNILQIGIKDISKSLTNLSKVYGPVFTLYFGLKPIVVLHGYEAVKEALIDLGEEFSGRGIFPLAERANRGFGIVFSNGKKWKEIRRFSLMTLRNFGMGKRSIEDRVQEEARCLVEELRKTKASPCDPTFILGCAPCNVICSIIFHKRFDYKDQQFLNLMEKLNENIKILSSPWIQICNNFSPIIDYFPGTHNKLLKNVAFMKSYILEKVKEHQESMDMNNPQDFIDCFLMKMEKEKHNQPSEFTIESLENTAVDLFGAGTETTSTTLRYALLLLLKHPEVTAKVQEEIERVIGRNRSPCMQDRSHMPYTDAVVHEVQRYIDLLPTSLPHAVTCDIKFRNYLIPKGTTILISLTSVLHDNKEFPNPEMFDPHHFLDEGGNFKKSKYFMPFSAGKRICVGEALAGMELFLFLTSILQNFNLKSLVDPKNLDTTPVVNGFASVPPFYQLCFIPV
Outline: as §2

[12] = biological target: Cytochrome P450 2C19 (Homo sapiens) (UniProt P33261); assay: qHTS for inhibitors of CYP2C19 against the NCATS DSHEA and TCM libraries (AID 1919974);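 note: luminescence from luciferin released by CYP2C19 oxidation of a pro-luciferin substrate; % is set by controls: 0 for no effect and ±100 for the full control effect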
Chain of Cytochrome P450 2C19 (Homo sapiens) (P33261 whole entry, looked up): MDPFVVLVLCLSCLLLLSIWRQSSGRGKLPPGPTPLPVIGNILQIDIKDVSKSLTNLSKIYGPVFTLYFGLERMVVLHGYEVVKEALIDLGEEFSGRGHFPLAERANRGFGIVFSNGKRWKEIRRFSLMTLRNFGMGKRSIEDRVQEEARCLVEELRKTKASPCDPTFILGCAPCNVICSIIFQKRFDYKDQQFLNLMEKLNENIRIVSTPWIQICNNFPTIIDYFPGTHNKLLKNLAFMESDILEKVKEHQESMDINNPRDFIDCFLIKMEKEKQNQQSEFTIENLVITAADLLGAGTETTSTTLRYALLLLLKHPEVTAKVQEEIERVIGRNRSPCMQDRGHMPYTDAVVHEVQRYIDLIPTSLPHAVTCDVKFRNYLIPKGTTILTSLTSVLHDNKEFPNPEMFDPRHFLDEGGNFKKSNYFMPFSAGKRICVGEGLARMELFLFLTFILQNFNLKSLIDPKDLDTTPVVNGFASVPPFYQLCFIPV
Outline: as §2

[13] = KB-3-1 P-gp reporter qHTS against the NCATS DSHEA and TCM libraries (AID 1919975); note: 0% is about no effect
Outline: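 Parental KB-3-1 human cervical adenocarcinoma cells (500 cells/well, DMEM + 10% FBS) were treated with substances for ~72 h at 37C; viability was read by CellTiter-Glo luminescence.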

[14] = biological target: Cytochrome P450 1A2 (Homo sapiens) (UniProt P05177); assay: qHTS for inhibitors of CYPIA2 against the NCATS DSHEA and TCM libraries (AID 1919976)
Chain of Cytochrome P450 1A2 (Homo sapiens) (P05177 whole entry, looked up): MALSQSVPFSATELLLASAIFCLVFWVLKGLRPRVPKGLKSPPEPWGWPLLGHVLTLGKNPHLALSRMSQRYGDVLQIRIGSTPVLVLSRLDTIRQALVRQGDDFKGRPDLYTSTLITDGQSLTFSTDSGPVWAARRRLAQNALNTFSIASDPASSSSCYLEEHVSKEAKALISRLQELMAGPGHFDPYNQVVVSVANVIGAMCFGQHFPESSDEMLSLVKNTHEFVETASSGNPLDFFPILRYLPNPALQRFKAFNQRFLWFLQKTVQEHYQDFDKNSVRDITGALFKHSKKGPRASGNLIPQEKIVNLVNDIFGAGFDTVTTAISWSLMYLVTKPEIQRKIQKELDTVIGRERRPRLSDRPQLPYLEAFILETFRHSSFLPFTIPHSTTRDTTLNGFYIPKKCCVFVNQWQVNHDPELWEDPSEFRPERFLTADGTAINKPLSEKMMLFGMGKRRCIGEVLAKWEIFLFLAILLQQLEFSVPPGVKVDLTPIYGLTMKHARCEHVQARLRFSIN
Outline: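 In this quantitative HTS, inhibition of recombinant human CYP1A2 was measured as loss of luciferin-derived luminescence. Turnover ran 30-45 min at RT after NADPH regeneration solution was added.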

[15] = qHTS Counterscreen for compound interference against the NCATS DSHEA and TCM libraries (AID 1919978); settings: firefly luciferase detection reagent interference, luminescence; note: % of control where 0% means no effect
Outline: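 D-luciferin (1 uM final) or 100 mM potassium phosphate buffer alone was preincubated 15 min at RT with compounds (19.5 nM to 39.8 uM final). Luciferin detection reagent was then added and luminescence read after 30 min at RT.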

[16] = Dual reporter qHTS for agonist of Pregnane X Receptor (hPXR) against the NCATS DSHEA and TCM libraries: Fluorescence readout (AID 1920058); note: 0% is about no effect
Outline: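 Measures viability of the PXR reporter HepG2 line by protease-substrate fluorescence (405/540 nm), taken 1 h after CellTiter-Fluor addition. Substances are tested as concentration series over a ~24 h exposure, with rifampicin as agonist control.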

[17] = biological target: Nuclear receptor subfamily 1 group I member 2 (Homo sapiens) (UniProt O75469); assay: Dual reporter qHTS for agonist of Pregnane X Receptor (hPXR) against the NCATS DSHEA and TCM libraries: Luminescence readout (AID 1920059); note: 0% is about no effect
Chain of Nuclear receptor subfamily 1 group I member 2 (Homo sapiens) (O75469 whole entry, looked up): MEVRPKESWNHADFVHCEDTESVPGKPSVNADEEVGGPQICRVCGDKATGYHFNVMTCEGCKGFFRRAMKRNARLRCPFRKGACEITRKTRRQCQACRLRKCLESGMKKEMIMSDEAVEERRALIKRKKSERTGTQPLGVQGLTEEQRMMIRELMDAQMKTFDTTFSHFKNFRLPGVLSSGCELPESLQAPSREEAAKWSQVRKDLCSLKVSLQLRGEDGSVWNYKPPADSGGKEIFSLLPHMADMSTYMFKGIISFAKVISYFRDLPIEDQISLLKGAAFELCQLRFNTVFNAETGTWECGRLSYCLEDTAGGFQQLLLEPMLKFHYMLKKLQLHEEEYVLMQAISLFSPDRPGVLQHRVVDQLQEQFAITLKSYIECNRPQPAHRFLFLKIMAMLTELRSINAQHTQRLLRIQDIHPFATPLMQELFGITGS
Outline: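 Luminescent PXR reporter read (ONE-Glo) after a CellTiter-Fluor viability read, following 24 h, 37C treatment of HepG2 cells stably carrying hPXR-Luc.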

[18] = biological target: Nuclear receptor subfamily 1 group I member 2 (Homo sapiens) (UniProt O75469); assay: Dual reporter qHTS for antagonist of Pregnane X Receptor (hPXR) against the NCATS DSHEA and TCM libraries: Luminescence Readout (AID 1920060);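 note: HepG2 cells carrying hPXR luciferase reporter stimulated with rifampicin at 2 µM; 0% is about no effect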
Outline: (§3)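 HepG2 hPXR-Luc, 2000 cells/well, charcoal-stripped FBS medium; 5 h attach; RIF 2 uM final; 24 h 37C/5% CO2; CellTiter-Fluor 1 h, fluor 405/540; ONE-Glo 30 min RT, lum.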

[19] = Dual reporter qHTS for antagonist of Pregnane X Receptor (hPXR) against the NCATS DSHEA and TCM libraries: Fluorescence Readout (AID 1920061); note: 0% is about no effect
Outline: as §3

[20] = biological target: Luciferin 4-monooxygenase (Photinus pyralis) (UniProt P08659); assay: Primary firefly luciferase (FLuc) qHTS assay for identification of artifact compounds. (AID 1845220);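 note: series mostly up to about 54 µM; plate controls were DMSO vehicle for no effect and no enzyme for full effect; nearly all actives have a fitted effect of over 60% in size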
Outline: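 Cell-free, 1536-well qHTS. Buffer pH 7.6 with 0.01% Tween-20 and 0.05% BSA; 10 uM D-luciferin, 10 uM ATP; 10 nM P. pyralis luciferase; luminescence after 5 min.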

O=C(O)c1ccccc1Nc1cc(Cl)ccc1C(=O)O
inactive: Potency [1]

O=C1NC(=O)/C(=C/c2ccc3c(c2)OC(F)(F)O3)S1
inactive: outcome [2] | Potency [1] | Potency [3] | Potency [4] | Potency [5] | outcome [6]

N#CSCC(=O)O
inactive: Potency [1] | Potency [3]

O=C(Nc1ccc(S(=O)(=O)N2CCOCC2)cc1)c1cc(Cl)ccc1NS(=O)(=O)c1ccc(Cl)s1
inactive: Potency [1]

O=C1NC(c2cccc([N+](=O)[O-])c2)=CCN1c1ccccc1O
inactive: outcome [2] | Potency [1] | Potency [3] | Potency [5]

C[N+](C)(C)CCO
inactive: outcome [7] | outcome [8] | outcome [2] | Potency [1] | Potency [3] | outcome [9] | outcome [10] | outcome [11] | Potency [12] | outcome [13] | Potency [14] | max response [15] 2.09% | outcome [16] | outcome [17] | outcome [18] | outcome [19]

COC(=O)[C@H]1[C@H]2C[C@@H]3c4[nH]c5cc(OC)ccc5c4CCN3C[C@H]2C[C@@H](OC(=O)/C=C/c2ccc(O)c(OC)c2)[C@@H]1OC
inactive: Potency [1]

CCCc1c2oc(C(=O)O)cc(=O)c2cc2c(=O)cc(C(=O)O)n(CC)c12
inactive: Potency [1]

COc1cc(C(=O)NC2CCCNC2)cc(OC)c1OC (configuration not stated)
active: Potency [1] 12.8 µM

N#Cc1cc(NC(=O)C(=O)O)c(Cl)c(NC(=O)C(=O)O)c1
inactive: Potency [1] | Potency [3]

Nc1ncnc2n[nH]c(Nc3ccc(F)cc3)c12
inactive: outcome [2] | Potency [1] | Potency [3] | Potency [20] | Potency [5] | outcome [6]

CO[C@@]1(NC(=O)CSC[C@@H](N)C(=O)O)C(=O)N2C(C(=O)O)=C(CSc3nnnn3C)CS[C@@H]21
active: Potency [1] 22.7 µM
